Assay outcomes from PubChem BioAssay.
Rows were chosen to be rich in hits. Some 3.4% of all compounds tested hit in one or more screens of this group.
MITF primary = MITF inhibitors, primary screen, biochemical, AlphaScreen, human; AID 1259374, 2018; inhibition, % at 2.6 µM; Microphthalmia-associated transcription factor (Homo sapiens), O75030; hit rate 0.91% among 650,000; AlphaScreen MITF homodimerization, bead proximity signal; in the data active means inhibition above about 50%;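 further: 0% = vehicle wells with protein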
FBW7 act = FBW7 E3 ligase activators, primary screen, biochemical, AlphaScreen, human | hit rate 0.13% among 650,000 | normalized activity (activation), % at 26.1 µM | AlphaScreen FBW7–phospho-cyclin E peptide binding, activator screen | F-box/WD repeat-containing protein 7 (Homo sapiens), Q969H0 | AID 1259310, 2017; in the data active means normalized activity above about 1.9%;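 further: purified mutant Fbw7 with reduced substrate affinity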
GPR151 ag = activators of human GPR151, primary screen, cell-based, PathHunter beta-arrestin, luminescence. G-protein coupled receptor 151 (Homo sapiens), Q8TDV0. PathHunter beta-arrestin GPR151 cells. activation, % at 11.2 µM. hit rate 1% among 650,000. AID 1508602, 2020; in the data active means activation above about 4.9%;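 further: 0% = median of compound wells and 100% = cells with positive control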
TEAD-YAP inh = TEAD-YAP interaction inhibition, primary screen, TEAD-YAP interaction inhibitor project, luminescence, HEK-TIYL cells; hit rate 1.4% among 640,000; inhibition, % at 9.12 µM; TEAD-Gal4/YAP UAS-luciferase luminescence; in the data active means inhibition above about 32%;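 further: 0% = median of test compound wells and 100% = reference inhibitor wells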
GPR151 confirm = GPR151 activators, triplicate retest, confirmation, cell-based, PathHunter beta-arrestin, luminescence | shares compounds with GPR151 ag | GPR151 PathHunter beta-arrestin cells, 90 min; % of EA-reagent control over plate median | activation, % at 11.2 µM | 6,700 tested, under 10 active;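 active means mean percent activation across replicates above the confirmation screen cutoff of 4.91%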
GPR119 ag = GPR119 activators in beta-arrestin cells, counter-screen for GPR151 activator project, cell-based, PathHunter beta-arrestin, luminescence, triplicate; shares compounds with GPR151 ag; 90 min; 0 = compound-well median, 100 = enzyme-acceptor control; hit rate 0.3% among 6,700; AID 1508611, 2020; activation, % at 11.2 µM;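 active means mean percent activation in the counterscreen above 29.09%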;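 further: counterscreen on off-target GPR119 to flag nonselective hits from the GPR151 activator screen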
Target sequence (Q8TDV5 whole entry, looked up): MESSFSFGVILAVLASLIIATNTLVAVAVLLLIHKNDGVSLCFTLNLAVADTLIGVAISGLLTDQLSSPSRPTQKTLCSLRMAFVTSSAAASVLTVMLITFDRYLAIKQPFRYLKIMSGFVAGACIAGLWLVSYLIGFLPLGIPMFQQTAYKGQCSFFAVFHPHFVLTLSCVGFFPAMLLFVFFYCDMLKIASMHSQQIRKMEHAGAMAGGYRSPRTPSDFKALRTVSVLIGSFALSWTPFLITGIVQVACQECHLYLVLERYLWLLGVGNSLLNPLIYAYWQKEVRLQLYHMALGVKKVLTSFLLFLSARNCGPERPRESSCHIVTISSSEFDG
Starred values were filed as active, the others as inactive; / = no result shown.

SMILES	MITF primary	FBW7 act	GPR151 ag	TEAD-YAP inh	GPR151 confirm	GPR119 ag
COc1ccc(-c2cnc(N3CCN(CCO)CC3)c3nccn23)c(OC)c1	-3.4	-0.4	0.7	-44.5	/	/
COc1ccc(C(CNC(=O)c2ccc(Br)cc2)N(C)C)cc1 (stereo unspecified)	10.4	0.0	0.8	6.2	/	/
CCC(C)NCCOc1ccccc1I (stereo unspecified)	23.5	-0.1	5.4*	8.0	0.4	3.6
O=C(c1ccc(-n2nnc3ccccc3c2=O)cc1)N1CCc2ccccc2C1	0.1	0.0	6.0*	2.0	-0.8	-8.4
O=C(COc1ccccc1)NCCc1cn2ccsc2n1	3.6	-0.7	5.0*	1.9	1.5	11.5
NC(=O)/C(=C\c1cccc(Br)c1)NC(=O)c1ccccc1	0.3	0.0	-0.1	-3.7	/	/
COc1cccc(C(=O)COC(=O)c2cccc(NC(=O)c3ccccc3)c2)c1	-3.2	-0.3	6.1*	-4.5	-0.2	-7.4
O=C(NCc1ccccc1)C1(c2ccccc2)CCN(S(=O)(=O)c2ccccc2)CC1	-8.3	0.1	5.6*	4.7	-0.5	-12.3
N#Cc1c(C(F)(F)F)cc(-c2ccco2)nc1SCCN1CCOCC1	-5.7	-0.2	-0.3	-6.4	/	/
Cc1nc(SCC(=O)NC(=O)NCc2ccco2)c2c(-c3cccs3)csc2n1	11.1	0.1	5.0*	2.2	0.6	3.8
CCCNC(=O)c1csc(-c2c(C)nn(C)c2C)n1	27.0	0.0	5.2*	-4.8	0.1	10.1
O=[N+]([O-])c1ccc(N2CCN(Cc3cccc([N+](=O)[O-])c3)CC2)cc1	15.8	-0.2	-0.5	12.2	/	/
CCCN1CCC(=NNC(=O)c2ccc(Cl)cc2Cl)CC1	16.0	0.1	4.9*	2.3	1.1	6.4
CCCCOc1ccc(NC(=O)CC)cc1	7.3	0.1	1.1	-16.2	/	/
Nc1nc(Nc2ccc(N3CCOCC3)cc2)cc(-c2csc3ccccc23)n1	15.3	-0.1	-1.0	-32.0	/	/
Cn1cc(C(=O)N2CCCCCC2)c2ccccc2c1=O	1.5	0.0	-1.1	-2.2	/	/
COc1cccc(NC(=O)CCc2c(C)nc3cc(-c4ccccc4OC)nn3c2C)c1	-16.4	-0.1	8.2*	-10.0	0.4	-6.9
Cn1c(=O)c2c(nc(NN)n2Cc2ccccc2)n(C)c1=O	6.0	-0.1	6.8*	2.6	-0.6	-6.7
CCOC(=O)Nc1ccc(I)cc1	1.4	0.2	0.8	-37.8	/	/
CCOC(=O)c1ccccc1NC(=O)C(C)N(c1ccc(C)cc1)S(C)(=O)=O (stereo unspecified)	7.1	-0.2	5.9*	1.8	-0.1	1.3
COc1ccccc1-c1ccc(=O)n(CC(=O)Nc2ccc(Br)cc2)n1	-1.6	-0.1	9.6*	4.6	0.1	-4.5
c1cncc(-c2cc(NC3CCCCC3)nc(-c3ccncc3)n2)c1	-7.3	-0.2	-0.7	4.2	/	/
COc1ccc(C(=O)Nc2cccc(I)c2)cc1[N+](=O)[O-]	-8.2	0.5	1.2	-5.8	/	/
CC(=O)Nc1cc(-c2cccc(Br)c2)nn1-c1ccccc1	6.3	-0.1	5.3*	6.2	-0.9	-4.4
CC(=O)Nc1ccc(Nc2cc(C)nc(Nc3ccc(C(F)(F)F)cc3)n2)cc1	1.8	-0.1	5.3*	16.2	-0.2	12.4
SMILES	MITF primary	FBW7 act	GPR151 ag	TEAD-YAP inh	GPR151 confirm	GPR119 ag
CC(C)(C)CN1CCN(Cc2nc3ccccc3s2)CC1CCO (stereo unspecified)	11.4	0.3	3.1	8.4	/	/
O=C(CSc1ccc(-c2ccc3c(c2)OCO3)nn1)N1CCCC1	0.8	-0.1	-1.1	6.4	/	/
NC(=O)NC(=O)COc1ccc(F)cc1Br	3.1	0.0	8.2*	-23.3	0.4	0.1
Cc1ccc(N=Cc2cccc(O)c2O)cc1F	-1.2	0.0	-0.7	4.9	/	/
Cc1cccc(C(=O)NNC(=O)c2cccc(Cl)c2)c1	1.5	0.0	-0.3	8.2	/	/
Cc1ccc(NC(=O)C2CC(=O)N(c3ccc(F)cc3)C2)c(C)c1 (stereo unspecified)	3.1	0.1	18.8*	8.1	-0.1	13.4
Nc1ncc(Br)cc1S(=O)(=O)NC1CCCCC1	-2.2	-0.2	-0.9	3.4	/	/
CCC1C(=O)NCCN1Cc1ccc2c(c1)CN(Cc1cccc(C)n1)CCO2 (stereo unspecified)	6.8	0.1	5.4*	-0.2	-0.8	-11.3
COc1cc(C(=O)Nc2cc(=O)n(C)c(=O)n2C)cc(OC)c1OC	-5.4	0.0	5.7*	-2.1	-0.5	-0.5
Cc1ccc(C(=O)CC(C(=O)O)N2CCN(Cc3ccccc3)CC2)cc1 (stereo unspecified)	8.9	0.0	-0.5	9.3	/	/
CCOC(=O)N1CCc2c(sc(NC(=O)c3ccc(Br)s3)c2C#N)C1	8.8	0.1	9.1*	3.3	0.4	5.4
CCOC(=O)c1c(NC(=O)COc2ccc3c(c2)OCO3)sc(C(C)=O)c1C	0.8	0.1	0.4	0.6	/	/
C(=N\n1cnnc1)/c1ccc2c(c1)OCCO2	13.7	-0.1	12.3*	-8.4	0.4	-6.0
CCc1ccc(C2C(C(=O)OC(C)C)=C(C)NC3=C2C(=O)CC(c2cccs2)C3)s1 (stereo unspecified)	1.9	0.2	1.4	-8.1	/	/
CCN(CC)c1ccc2cc(C(=O)Nc3cccc4ccccc34)c(=O)oc2c1	16.3	0.7	0.6	-21.5	/	/
Nc1cc(Cl)ccc1N1CCCCC1	-8.6	-0.1	-0.6	-14.0	/	/
CCCS(=O)(=O)N1CCN=C1SCc1cccc([N+](=O)[O-])c1	7.7	0.0	5.3*	-14.0	-0.4	-2.1
CCN1CCCC1CNS(=O)(=O)c1ccc(C(=O)Nc2ccccc2)cc1 (stereo unspecified)	5.5	-0.1	10.0*	-1.7	0.3	7.3
COc1cccc2sc(=NC(=O)c3ccc(C#N)cc3)n(C)c12	-3.4	0.1	1.7	0.2	/	/
O=C(CCC1CCN(C(=O)CCc2cnccn2)CC1)NCc1ccc(F)cc1	-0.5	0.0	0.5	-1.8	/	/
COC(=O)C(Sc1c(O)cc(C)oc1=O)(C(F)(F)F)C(F)(F)F	5.4	-1.3	-0.2	-9.9	/	/
OCC1(CCc2ccccc2)CCN(Cc2cnc(N3CCCC3)s2)CC1	5.7	0.0	6.6*	-3.2	-1.1	-15.4
CC1=CC(C)(C)N(C(=O)Nc2ccccc2)c2cc(C)ccc21	-14.2	-0.1	-0.9	-10.3	/	/
CC(C)N(CCNc1nc(Nc2nccc3ccccc23)nc2c1ncn2C1CCCCC1)C(C)C	-11.6	-0.1	-2.2	-3.8	/	/
